Screens deposited in PubChem by Buhrlage Lab, Dana-Farber Cancer Institute and Novartis Institutes for BioMedical Research (Cambridge, Mass).
USP30 block = human USP30 deubiquitinase inhibition. purified USP30, Ub-rhodamine cleavage fluorescence. Q70CQ3. inhibition, % at 25 µM. hit rate 5.3% among 47,000
USP28 block = human USP28 deubiquitinase inhibition; Q96RU2; hit rate 3% among 47,000; purified USP28, Ub-rhodamine cleavage fluorescence, 30 min; inhibition, % at 25 µM
Target sequence (Q96RU2 whole entry, looked up): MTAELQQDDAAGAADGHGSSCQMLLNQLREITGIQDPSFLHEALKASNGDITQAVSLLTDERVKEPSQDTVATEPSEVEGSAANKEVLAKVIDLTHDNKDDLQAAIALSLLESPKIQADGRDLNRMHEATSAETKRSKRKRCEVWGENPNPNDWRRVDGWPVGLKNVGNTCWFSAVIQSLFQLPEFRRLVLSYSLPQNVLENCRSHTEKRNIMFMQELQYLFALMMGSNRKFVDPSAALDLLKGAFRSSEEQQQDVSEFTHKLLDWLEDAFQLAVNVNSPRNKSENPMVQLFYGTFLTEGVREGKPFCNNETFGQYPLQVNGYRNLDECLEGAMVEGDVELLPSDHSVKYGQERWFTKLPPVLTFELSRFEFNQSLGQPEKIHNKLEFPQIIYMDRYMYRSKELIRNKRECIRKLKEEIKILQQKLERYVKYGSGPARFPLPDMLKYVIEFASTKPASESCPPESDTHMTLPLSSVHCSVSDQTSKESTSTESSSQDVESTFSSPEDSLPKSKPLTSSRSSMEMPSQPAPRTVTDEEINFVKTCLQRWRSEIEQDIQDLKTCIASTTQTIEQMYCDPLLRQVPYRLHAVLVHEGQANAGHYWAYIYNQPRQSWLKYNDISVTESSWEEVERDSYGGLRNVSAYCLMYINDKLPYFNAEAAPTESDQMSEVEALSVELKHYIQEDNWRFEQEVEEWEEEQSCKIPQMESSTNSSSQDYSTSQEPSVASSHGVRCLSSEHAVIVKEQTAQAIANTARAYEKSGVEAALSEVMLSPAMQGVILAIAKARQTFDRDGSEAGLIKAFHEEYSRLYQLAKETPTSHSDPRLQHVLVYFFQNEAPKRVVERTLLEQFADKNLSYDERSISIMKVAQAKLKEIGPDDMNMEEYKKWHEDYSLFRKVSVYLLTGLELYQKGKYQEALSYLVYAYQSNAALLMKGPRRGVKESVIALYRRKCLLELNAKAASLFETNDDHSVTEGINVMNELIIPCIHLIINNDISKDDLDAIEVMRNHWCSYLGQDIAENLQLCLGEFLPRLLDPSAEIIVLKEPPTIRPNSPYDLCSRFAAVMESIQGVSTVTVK
USP17 block = blocks human USP17 ubiquitin-rhodamine cleavage; A8MUK1; purified USP17, Ub-rhodamine cleavage fluorescence, 3 h; inhibition, % at 50 µM; hit rate 6.5% among 47,000; AID 1645855
A number is an active result; n = inactive; x = no result given. Rows were chosen to be rich in hits. Some 11% of all compounds tested hit in one or more screens of this group. Cut-off read from the data, not from the text of the source: active = inhibition above about 30%; inactive = the rest.

SMILES	USP30 block	USP28 block	USP17 block
COc1cccc2c1NC(=O)C21CCN(C(=O)Nc2cccc(C)c2)CC1	n	n	53.6
Cc1cccc(C)c1-n1nnnc1C1(N)CCC(C)CC1 (configuration not stated)	32.7	n	n
COc1ccc2c(c1)OC1(CCCNC1)CNC2=O (configuration not stated)	n	n	n
Cc1cc(C)nc(-n2nc(C)c3c2NC(=O)CSC3c2ccccc2F)n1 (configuration not stated)	87.4	n	36.5
C[C@@H]1CC[C@@]2(OC1)O[C@H]1C[C@H]3[C@@H]4CC=C5C[C@@H](O[C@@H]6O[C@@H](CO)[C@@H](O[C@@H]7O[C@@H](C)[C@H](O[C@@H]8O[C@@H](C)[C@H](O)[C@H](O)[C@H]8O)[C@H](O)[C@H]7O)[C@H](O)[C@@H]6O[C@@H]6O[C@@H](C)[C@H](O)[C@H](O)[C@H]6O)CC[C@]5(C)[C@H]4CC[C@]3(C)[C@H]1[C@@H]2C	96.0	38.0	54.8
COc1ccccc1C1SCC(=O)Nc2c1c(C)nn2-c1nc(C)cc(C)n1 (configuration not stated)	n	n	n
Cc1c(O)c2c(c3c1[C@H](C)[C@@H](C)O3)Oc1cc(O)c(C)c3c1[C@H]2O[C@H](C)[C@H]3C	n	n	n
Cc1nn(Cc2ccccc2)c(C)c1C(=O)NCc1ccccc1	n	n	n
COc1ccccc1NC(=O)N1CCC2(CC1)C(=O)Nc1c(OC)cccc12	n	n	n
COc1cccc(C2SCC(=O)Nc3c2c(C)nn3-c2nc(C)cc(C)n2)c1 (configuration not stated)	n	n	n
COc1cc(C2SCC(=O)Nc3c2c(=O)[nH]n3C2CCCCCC2)cc(OC)c1OC (configuration not stated)	n	n	n
COc1cccc2c1NC(=O)C21CCN(C(=O)Nc2ccc(F)cc2)CC1	n	n	n
C[C@@H]1C[C@@H](C)C(=O)[C@@H]([C@@H](O)CC2CC(=O)NC(=O)C2)C1	n	n	n
CNC(=O)[C@@H]1CN2CCN(C(=O)COc3ccccc3)C[C@@H]2[C@H]1c1ccccc1	n	n	n
Cn1ccnc1CN1C[C@H]2CCN(c3ncccn3)C[C@H]2C1	n	n	n
O=C(Nc1ccccn1)c1c(O)c2ccccc2n(Cc2ccccc2)c1=O	n	n	n
COc1cc(C2SCC(=O)Nc3c2c(-c2ccccc2)nn3-c2ccccc2)cc(OC)c1OC (configuration not stated)	n	77.1	n
OCCN1CCOc2nc3cc4c(cc3cc2C1)OCO4	n	n	n
Cc1nn(Cc2ccccc2)c(C)c1C(=O)NC1CCCc2ccccc21 (configuration not stated)	54.0	n	n
O=C(Nc1cccnc1)[C@H]1C[C@@H]2CN(CC3CC3)C[C@H]1O2	n	n	n
CCCn1c(C(=O)c2ccc(OCC)cc2)nc2ccccc21	n	n	n
CN=C(N)NCCC/C=C/CCC[C@H](C)C[C@H](C)C1OC(=O)C(C)C(O)/C=C/C(C)C(O)CC(O)C(C)C(O)CCC(C)C(O)CC2(O)OC(CC(OC(=O)CC(=O)O)CC(O)CC(O)C(C)C(O)/C=C/C=C/C1C)CC(O)C2O (some centres not stated)	n	34.4	31.6
Cc1ccccc1-n1c(CSc2ccc(Cl)cc2)nc2ccc(Cl)cc2c1=O	n	n	n
c1ccc2cc(CN3CCN(c4cccc5[nH]ccc45)CC3)ccc2c1	n	n	n
Cc1ccc2cc3c(nc2c1C)OCCNC3	n	n	n
SMILES	USP30 block	USP28 block	USP17 block
O=C1C2CCN(CC2)C1Cc1ccccc1C(F)(F)F (configuration not stated)	n	n	n
CCC(C)CC(C)CC(C)/C=C(\C)C1OC(O)(C(C)(O)C(=O)NC2C(=O)N3NCCCC3C(=O)N(O)CC(=O)N(C)CC(=O)NCC(=O)N(C)CC(=O)OC2C(C)C)CCC1OC (configuration not stated)	n	n	n
COc1ccc(C[C@H]2C(=O)N[C@@H](C)C(=O)N(C)[C@H]3Cc4ccc(cc4)Oc4cc(ccc4O)C[C@@H](C(=O)N[C@H](C)C(=O)N[C@@H](CCC(=O)O)C(=O)N2C)N(C)C3=O)cc1	n	n	n
CC1=C(O)C(=O)C=C2C1=CC=C1[C@@]2(C)CC[C@@]2(C)[C@@H]3C[C@](C)(C(=O)O)CC[C@]3(C)CC[C@]12C	n	64.1	54.1
NC1(c2nnnn2-c2ccccc2)CCCCC1	x	x	n
C=C1[C@@H](C)[C@H]2[C@H](Cc3ccccc3)NC(=O)[C@]23[C@H](OC(C)=O)/C=C/[C@@](C)(O)C[C@@H](C)C/C=C/[C@H]3[C@@H]1O	n	n	n
CC[C@@]1([C@@H]2O[C@@H]([C@H]3O[C@@](O)(CO)[C@H](C)C[C@@H]3C)C[C@@H]2C)CC[C@H]([C@]2(C)CC[C@]3(C[C@H](O)[C@@H](C)[C@@H]([C@@H](C)[C@@H](O)[C@H](C)C(=O)O)O3)O2)O1	n	n	n
CO[C@@H]1C[C@@H](C[C@H]2CC[C@H](C)[C@H]([C@@H](C)C(=O)O)O2)O[C@]2(O[C@](C)([C@H]3CC[C@@](C)([C@@H]4O[C@@H]([C@H]5O[C@@](O)(CO)[C@H](C)C[C@@H]5C)C[C@@H]4C)O3)C[C@H]2C)[C@@H]1C	33.8	n	n
CN(C)C(=O)CN1CCO[C@@H]2CC(COc3ccccn3)C[C@H]21 (some centres not stated)	n	n	n
O=C1CSC(c2ccc(Cl)cc2)c2c(-c3ccccc3)nn(-c3ccccc3)c2N1 (configuration not stated)	31.9	43.2	n
Cc1ccccc1COc1ccc(C2SCC(=O)Nc3n[nH]c(C)c32)cc1 (configuration not stated)	41.2	n	36.2
CC(C)C12CN3CC(C(C)C)(CN(C1)C3c1ccccn1)C2O (configuration not stated)	n	n	39.2
C[C@@H]1O[C@@H](O[C@H]2CC[C@]3(C=O)[C@H]4CC[C@]5(C)[C@@H](c6ccc(=O)oc6)CC[C@]5(O)[C@@H]4CC[C@]3(O)C2)[C@H](O)[C@H](O)[C@H]1O[C@@H]1O[C@H](CO)[C@@H](O)[C@H](O)[C@H]1O	n	n	n
Cc1[nH]nc2c1C(c1ccc(OCc3cccc(F)c3)cc1)SCC(=O)N2 (configuration not stated)	n	n	x
O=C1/C(=C/c2c(F)cccc2Cl)N2CCC1CC2	n	n	n
CC12CN3CC(C)(CN(C1)C3c1ccccn1)C2 (configuration not stated)	n	n	n
Cc1ccc(C)c(Cn2cccc(C(=O)Nc3ccccn3)c2=O)c1	n	34.0	n
